Test [1] can be described thus: Quantitative High-Throughput drug screen in 47 multiple myeloma cell lines against the NCATS MIPE library collection: KMS11_JCRBsus cell viability assay (AID 1919873). Further: nearly all actives have a fitted effect of over 50% in size. Particulars: KMS11 myeloma viability, CellTiter-Glo ATP luminescence, 48 h; series mostly up to 45.8 µM. The gist of the method: (§1)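 Inhibition of viability over 48 h was scored by ATP content (CellTiter-Glo) in 500-cell wells. Zero and full viability were defined by media-only and DMSO-only wells.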
A general note: In ATP-based viability assays light output follows the ATP content of the culture.

A short description of test [2]: Quantitative High-Throughput drug screen in 47 multiple myeloma cell lines against the NCATS MIPE library collection: KMS28BM_JCRB cell viability assay (AID 1919874). Further: nearly all actives have a fitted effect of over 35% in size. Particulars: CellTiter-Glo ATP, 48 h; series mostly up to 45.8 µM. The gist of the method:
as §1

Inconclusive results are not listed. Activity calls are given as the source filed them. The call rests on the fitted dose curve; in most records, active means well fitted cell-killing curve with a large enough effect; inconclusive means small, poorly fitted or top-dose-only effect, or effect the other way; inactive means no such curve, though single readings can be large or run the other way.
Potency means the concentration at half of the fitted maximal effect.

With `COc1ccc2[nH]cc(CCNC(C)=O)c2c1`, the Potency result in test [1] was “inactive”. The same measure, in the same setting: the result for `NS(=O)(=O)c1cc2c(cc1Cl)NCNS2(=O)=O` reads “inactive”; that for `O=C(CCCN1CCC(O)(c2ccc(Cl)cc2)CC1)c1ccc(F)cc1`, 23.5 µM (active). Turning to `NC12CC3CC(CC(C3)C1)C2`, in test [1], the Potency was 16.6 µM (active).

On to `CC1(C)O[C@H]2CC(=O)OC[C@]23[C@H]2CC[C@@]4(C)[C@H](c5ccoc5)OC(=O)[C@H]5O[C@]54[C@]2(C)C(=O)C[C@@H]13`, for which the Potency entry in test [1] and in test [2] was “inactive” each time.

Take `COc1ccc2c(c1)c(CC(=O)O)c(C)n2C(=O)c1ccc(Cl)cc1`: the Potency entry in test [1] and in test [2] was “inactive” throughout. With `O=C(Nc1ccc([N+](=O)[O-])cc1Cl)c1cc(Cl)ccc1O`, in test [1], the Potency was 0.526 µM (active). Turning to `Nc1ccn([C@H]2CC[C@@H](CO)O2)c(=O)n1`, the Potency entry in test [1] and in test [2] was “inactive” each time. Take `CCc1cccc2c3c([nH]c12)C(CC)(CC(=O)O)OCC3` (configuration not stated): the Potency entry in test [1] and in test [2] was “inactive” in each case. Turning to `C[C@@H]1CC(=O)NN=C1c1ccc(NN=C(C#N)C#N)cc1`, the Potency in test [1] was 16.6 µM (active); in test [2], 23.5 µM (active).

For `CC(C)Cc1ccc(C(C)C(=O)O)cc1` (configuration not stated), the Potency entry in test [1] was “inactive”. In the case of `CN(Cc1cnc2nc(N)nc(N)c2n1)c1ccc(C(=O)N[C@@H](CCC(=O)O)C(=O)O)cc1`, the Potency in test [1] is 0.0935 µM (active). On to `Cc1cc(C(C)(C)C)cc(C)c1CC1=NCCN1`, for which, in test [1], the Potency entry was “inactive”. The same measure, in the same setting: under `O=C1N(c2ccccc2)c2ccccc2C1(Cc1ccncc1)Cc1ccncc1` stands “inactive”.

`CCC1(C)CC(=O)NC1=O` (configuration not stated): the Potency result in test [1] and in test [2] was “inactive” in each case.

In the case of `O=c1[nH]cc(F)c(=O)[nH]1`, in test [1], the Potency is 13.2 µM (active). In test [2], the Potency result is “inactive”. The corresponding values for `O=C(c1ccc(OCCN2CCCCC2)cc1)c1c(-c2ccc(O)cc2)sc2cc(O)ccc12` are 16.6 µM (active) and 23.5 µM (active). For `CNCCCC12CCC(c3ccccc31)c1ccccc12` the same measures were 9.35 µM (active) and 16.6 µM (active). The corresponding values for `CN(C)C(=O)C(CCN1CCC(O)(c2ccc(Cl)cc2)CC1)(c1ccccc1)c1ccccc1` are 10.5 µM (active) and 18.7 µM (active).

Take `CS(=O)(=O)CCNCc1ccc(-c2ccc3ncnc(Nc4ccc(OCc5cccc(F)c5)c(Cl)c4)c3c2)o1`: in test [1], the Potency was 20.9 µM (active). On the same count and under the same terms, the result for `CN1CCC(=C2c3ccccc3CC(=O)c3sccc32)CC1` reads “inactive”. Turning to `O=C1c2c(O)ccc(O)c2C(=O)c2c(NCCNCCO)ccc(NCCNCCO)c21`, the Potency in test [1] is 1.48 µM (active); in test [2], 0.662 µM (active). For `CCOC(=O)C(C)(C)Oc1ccc(Cl)cc1` the same measures were “inactive” and “inactive”.

As for `CC[C@@]1(O)C(=O)OCc2c1cc1n(c2=O)Cc2cc3c(CN(C)C)c(O)ccc3nc2-1`, the results for the Potency in test [1] and in test [2] were 3.72 µM (active) and 0.662 µM (active), respectively. As for `COc1cc2c(c(OC)c1OC)-c1ccc(OC)c(=O)cc1[C@@H](NC(C)=O)CC2`, the Potency result in test [1] is “inactive”. Same read-out and setting: under `NCCS(=O)(=O)O` stands “inactive”.

Consider `C[C@](N)(Cc1ccc(O)c(O)c1)C(=O)O`, for which, in test [1], the Potency is 7.43 µM (active). In test [2], the Potency result was “inactive”. On to `CN1C(C(=O)Nc2ccccn2)=C(O)c2ccccc2S1(=O)=O`, for which the Potency entry in test [1] was “inactive”. For `CN(CCOc1ccc(NS(C)(=O)=O)cc1)CCc1ccc(NS(C)(=O)=O)cc1`, the Potency entry in test [1] and in test [2] was “inactive” each time. As to `CC(C(=O)O)c1cccc(C(=O)c2ccccc2)c1` (configuration not stated), the Potency result in test [1] and in test [2] was “inactive” throughout.

Regarding `CC(=O)OCC(CCn1cnc2cnc(N)nc21)COC(C)=O`, the Potency result in test [1] and in test [2] was “inactive” throughout. As to `NC(=O)NO`, the results for the Potency in test [1] and in test [2] were 0.526 µM (active) and 0.935 µM (active), respectively. Consider `Cc1ccccc1N1C(=O)c2cc(S(N)(=O)=O)c(Cl)cc2NC1C` (configuration not stated), for which the Potency result in test [1] and in test [2] was “inactive” throughout.

On to `CN1CCN2c3ccccc3Cc3ccccc3C2C1` (configuration not stated), for which the Potency in test [1] and in test [2] was 23.5 µM (active) in each case. `COc1ccc(C2CNC(=O)C2)cc1OC1CCCC1` (configuration not stated): the Potency entry in test [1] and in test [2] was “inactive” each time. As for `CN(C)CCCN1c2ccccc2CCc2ccc(Cl)cc21`, the Potency in test [1] and in test [2] was 20.9 µM (active) each time.

Take `CN1CCN(CCCN2c3ccccc3Sc3ccc(Cl)cc32)CC1`: the Potency was 14.8 µM (active) in test [1] and 20.9 µM (active) in test [2].

Regarding `COc1ccccc1OCC(O)CN1CCN(CC(=O)Nc2c(C)cccc2C)CC1` (configuration not stated), the Potency result in test [1] and in test [2] was “inactive” throughout. With `CC#C[C@]1(O)CC[C@H]2[C@@H]3CCC4=CC(=O)CCC4=C3[C@@H](c3ccc(N(C)C)cc3)C[C@@]21C`, the Potency in test [1] and in test [2] was 7.43 µM (active) throughout. On to `NCCCCCC(=O)O`, for which the Potency result in test [1] and in test [2] was “inactive” throughout. `NCCc1cnc[nH]1`: the Potency entry in test [1] and in test [2] was “inactive” throughout. On to `COc1cc2nc(N3CCN(C(=O)c4ccco4)CC3)nc(N)c2cc1OC`, for which the Potency in test [1] was 13.2 µM (active); in test [2], 10.5 µM (active). The corresponding values for `OCCN1CCN(CCCN2c3ccccc3Sc3ccc(C(F)(F)F)cc32)CC1` are 13.2 µM (active) and 23.5 µM (active).

For the origin of these results see PubChem BioAssay (NCATS).
